Assay [1] in a line: Tanguay_ZF_120hpf_OTIC_legacy: (Legacy) Oregon State University Tanguay Lab 120 Hour Post-fertilization zebrafish Assay for Otic Vesicle Malformation (AID 2283639). The procedure, abridged:
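Wild-type zebrafish larvae, whole-embryo exposure from early stage to 120 hpf at 28C. Binary brightfield scoring of otic vesicle morphology, fitted in the positive direction against the DMSO baseline.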

Assay [2] can be described thus: Tanguay_ZF_120hpf_PE_legacy: (Legacy) Oregon State University Tanguay Lab 120 Hour Post-fertilization zebrafish Assay for Pericardial Edema (AID 2283640).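 For AC50: potency for increased incidence of pericardial edema versus DMSO baseline.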 The gist of the method: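 Tropical 5D wild-type zebrafish embryos were statically exposed until 120 hpf at 28C, with 0.64% DMSO final. Pericardial edema was scored by brightfield as present or absent; endpoints were not scored in dead embryos.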

Assay [3] is described as follows: Tanguay_ZF_120hpf_BRAI_legacy: (Legacy) Oregon State University Tanguay Lab 120 Hour Post-fertilization zebrafish Assay for Brain Malformation (AID 2283641). The procedure, abridged: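 Tropical 5D wild-type zebrafish embryos exposed statically until 120 hpf at 28C, 0.64% DMSO final, sealed and dark. Brain malformation scored present/absent by brightfield at 120 hpf; dead embryos excluded. Trimethyltin chloride 5uM positive control.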

A short description of assay [4]: Tanguay_ZF_120hpf_SOMI_legacy: (Legacy) Oregon State University Tanguay Lab 120 Hour Post-fertilization zebrafish Assay for Somite Malformation (AID 2283647). The gist of the method: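 Dechorionated Tropical 5D wild-type zebrafish embryos, one per well from 6 hpf, statically exposed at 28C to 120 hpf in 0.64% DMSO; somite malformation scored present/absent by brightfield; trimethyltin 5 uM positive control; dead embryos not scored.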

Assay [5] in a line: Tanguay_ZF_120hpf_CFIN_legacy: (Legacy) Oregon State University Tanguay Lab 120 Hour Post-fertilization zebrafish Assay for Caudal Fin Malformation (AID 2283649). The procedure, abridged: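 Dechorionated Tropical 5D wild-type embryos, one per well from 6 hpf, static exposure to 120 hpf at 28C in 0.64% DMSO. Caudal fin malformation scored by brightfield as present/absent; not scored in dead embryos.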

Assay [6] is described as follows: Tanguay_ZF_120hpf_PIG_legacy: (Legacy) Oregon State University Tanguay Lab 120 Hour Post-fertilization zebrafish Assay for Pigmentation Malformation (AID 2283650). The gist of the method: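 Brightfield scoring of pigmentation malformation at 120 hpf, recorded as binary present/absent per larva. Exposure: dechorionated 5D wild-type embryos, one per well, static from 6 hpf at 28C, final DMSO 0.64% (vol/vol). Dead embryos not scored.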

The nature of assay [7]: Tanguay_ZF_120hpf_CIRC_legacy: (Legacy) Oregon State University Tanguay Lab 120 Hour Post-fertilization zebrafish Assay for Circulatory Malformation (AID 2283651). The gist of the method: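 Binary circulatory-malformation call at 120 hpf via brightfield imaging, relative to DMSO controls. Embryos (5D strain, chorion removed) received static, light-shielded exposure at 28C.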

Assay [8] in a line: Tanguay_ZF_120hpf_SWIM_legacy: (Legacy) Oregon State University Tanguay Lab 120 Hour Post-fertilization zebrafish Assay for Swim Bladder Malformation (AID 2283654).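 Note: swim bladder malformation in each larva scored yes or no under brightfield.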 The gist of the method:
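Tropical 5D embryos dechorionated at 4 hpf; 1 embryo/well from 6 hpf; static, sealed, dark exposure at 28C until 120 hpf; final DMSO 0.64%; 5uM trimethyltin chloride positive control; swim bladder defect recorded yes/no; dead embryos not scored.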

The nature of assay [9]: Tanguay_ZF_120hpf_TRUN_legacy: (Legacy) Oregon State University Tanguay Lab 120 Hour Post-fertilization zebrafish Assay for Truncated Body (AID 2283655). The gist of the method: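 Dechorionated Tropical 5D wild-type embryos placed singly from 6 hpf and statically exposed to 120 hpf at 28C, final DMSO 0.64%. Truncated body scored as present/absent by brightfield; not scored in dead embryos.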

Read-out in assay [10]: Broad substrate specificity ATP-binding cassette transporter ABCG2 (Homo sapiens) (UniProt Q9UNQ0)
In words: CLD_ABCG2_6hr: CellzDirect (CLD) Gene Expression Assay for ABC Transporter (ABCG2) at 6 hours (AID 2283660). The procedure, abridged:
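ABCG2 mRNA induction measured by qNPA chemiluminescence in human primary hepatocyte cultures, 6 h post-dose. Chemicals tested at several concentrations against a 0.2% DMSO vehicle; positive-direction fit relative to DMSO.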

Read-out in assay [11]: xenobiotic metabolism (CYP1A1), CYP1A1 (gene 1543)
The assay is described as follows: CLD_CYP1A1_6hr: CellzDirect (CLD) Gene Expression Assay for xenobiotic metabolism (CYP1A1) at 6 hours (AID 2283661).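 For AC50: potency for transcript induction above DMSO vehicle baseline.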 The gist of the method: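 Read-out 6 h post-dose: qNPA chemiluminescent quantitation of transcript induction against 0.2% DMSO. Cells were cultured primary human hepatocytes from two separate donor preparations; phase-contrast morphology annotated apparent cytotoxicity.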

Assay [12] in a line: Tanguay_ZF_120hpf_JAW_legacy: (Legacy) Oregon State University Tanguay Lab 120 Hour Post-fertilization zebrafish Assay for Jaw Malformation (AID 2283638).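 For AC50: active means more embryos with jaw malformation than DMSO controls.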 The procedure, abridged: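 Dechorionated Tropical 5D wild-type zebrafish embryos, one per well, exposed statically from 6 hpf to 120 hpf at 28C in 0.64% DMSO. Jaw malformation was scored by brightfield microscopy as present or absent. It was not scored in dead embryos.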

A short description of assay [13]: Tanguay_ZF_120hpf_PFIN_legacy: (Legacy) Oregon State University Tanguay Lab 120 Hour Post-fertilization zebrafish Assay for Pectoral Fin Malformation (AID 2283648).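 Note: each larva judged yes or no for fin defect by brightfield with dead larvae skipped.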 The gist of the method:
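Binary pectoral fin malformation call at 120 hpf by brightfield microscopy; 5D wild-type zebrafish, chorion removed at 4 hpf, one embryo per well from 6 hpf, static exposure at 28C; DMSO (0.64% final) as baseline.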

The nature of assay [14]: Tanguay_ZF_120hpf_NC_legacy: (Legacy) Oregon State University Tanguay Lab 120 Hour Post-fertilization zebrafish Assay for Notochord and Tail Malformation (AID 2283656). The procedure, abridged:
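Binary notochord-distortion calls, made by brightfield inspection, form the read-out; activity is fitted in the positive direction against DMSO. Exposure ran statically from 6 to 120 hpf at 28C with 0.64% DMSO.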

Read-out in assay [15]: ABC Transporter (ABCB1), ABCB1 (gene 5243)
The assay is described as follows: CLD_ABCB1_6hr: CellzDirect (CLD) Gene Expression Assay for ABC Transporter (ABCB1) at 6 hours (AID 2283659).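 Note: hits raise ABCB1 transcript above the DMSO vehicle baseline.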 The gist of the method: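 ABCB1 transcript measured by quantitative nuclease protection assay, chemiluminescent read-out, 6 h after dosing human hepatocyte cultures (0.2% DMSO vehicle, daily redosing). Activity fitted as increase over DMSO baseline; cytotoxicity flagged by phase-contrast morphology.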

Inconclusive results are not listed. A structure can be active in one record and inactive in another. Calls of active or inactive are those of the source. Rule for the calls: active = hit-call score of the fitted dose curve at least 0.9, where 1 is the maximum; inconclusive = response in the unintended direction; inactive = score below 0.9.

In general, AC50 refers to the midpoint of the concentration-response curve, whichever way the signal moves.

Chain of Broad substrate specificity ATP-binding cassette transporter ABCG2 (Homo sapiens) (Q9UNQ0 whole entry, looked up): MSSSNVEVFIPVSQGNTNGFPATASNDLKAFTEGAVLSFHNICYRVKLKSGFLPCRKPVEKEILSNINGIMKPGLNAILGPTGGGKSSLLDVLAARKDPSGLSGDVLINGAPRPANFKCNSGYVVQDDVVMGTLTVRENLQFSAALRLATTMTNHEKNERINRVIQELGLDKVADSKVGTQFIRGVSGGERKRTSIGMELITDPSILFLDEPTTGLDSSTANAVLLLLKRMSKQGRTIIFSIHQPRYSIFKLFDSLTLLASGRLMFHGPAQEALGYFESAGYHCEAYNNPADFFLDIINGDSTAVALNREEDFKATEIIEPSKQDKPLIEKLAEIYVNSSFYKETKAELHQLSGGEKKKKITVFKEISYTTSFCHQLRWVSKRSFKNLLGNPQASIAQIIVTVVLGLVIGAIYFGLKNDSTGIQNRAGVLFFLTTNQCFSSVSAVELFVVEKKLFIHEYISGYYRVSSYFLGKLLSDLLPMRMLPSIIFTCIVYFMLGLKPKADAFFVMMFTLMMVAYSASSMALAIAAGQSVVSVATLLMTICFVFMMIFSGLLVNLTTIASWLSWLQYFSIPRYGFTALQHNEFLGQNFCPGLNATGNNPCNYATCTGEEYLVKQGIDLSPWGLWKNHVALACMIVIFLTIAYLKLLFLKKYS

As for `COP(N)(=O)SC` (configuration not stated), the molecule was classed as inactive in assay [1], in assay [2], in [3], in [4], in assay [5] and in assay [6]. The result in [7], in [8], in assay [9], in [10] and in [11] was inactive.

`CCNc1nc(Cl)nc(NCC)n1`: the molecule was classed as inactive in [12], in assay [1], in assay [2], in assay [3], in assay [4] and in assay [13]. For the same molecule, the outcome in assay [5], in [7], in assay [8] and in assay [9] was inactive. Besides, in [11], the AC50 is 4.72 µM (active).

Consider `CS/C(C)=N/OC(=O)N(C)SN(C)C(=O)O/N=C(\C)SC`, for which the call in assay [12], in assay [1], in [2], in [3], in assay [5] and in assay [6] was inactive. The molecule was called inactive in assay [8], in assay [9], in [10] and in assay [11]. Moreover, the AC50 in assay [14] was 25 µM (active).

`CC1=C(C(=O)Nc2ccccc2)SCCO1`: the molecule was classed as inactive in assay [12], in assay [1], in assay [2], in [3], in assay [5] and in [6]. For the same molecule, the molecule was classed as inactive in assay [7], in assay [9] and in assay [14]. For the same molecule, the AC50 in assay [11] is 11.1 µM (active).

For `CC1COC(Cn2cncn2)(c2ccc(Oc3ccc(Cl)cc3)cc2Cl)O1` (configuration not stated), the figures for the AC50 in assay [12] and in assay [13] were 26.6 µM (active) and 3.69 µM (active), respectively. Further, the call in assay [1], in assay [2], in [4], in [7], in assay [8] and in assay [14] was inactive. Further, the molecule was called inactive in assay [15], in [10] and in [11].

As for `COc1cnc(OC)n2nc(NS(=O)(=O)c3c(OCC(F)F)cccc3C(F)(F)F)nc12`, the molecule was classed as inactive in [12], in [1], in assay [2], in assay [4], in [13] and in assay [5]. The outcome in assay [6], in assay [7], in [8], in assay [9], in assay [14] and in assay [15] was inactive. The AC50 in assay [11] is 0.121 µM (active).

On to `O=C(Nc1ccccc1)Nc1ccnc(Cl)c1`, for which the molecule was classed as inactive in assay [12], in assay [1], in [3], in assay [4], in assay [5] and in [6]. Moreover, the outcome in assay [7], in assay [8], in [14] and in [10] was inactive. Besides, the AC50 was 50.5 µM (active) in [2] and 12.3 µM (active) in assay [11].

Consider `N#CC(CCc1ccc(Cl)cc1)(Cn1cncn1)c1ccccc1` (configuration not stated), for which the molecule was classed as inactive in assay [12], in assay [1], in [2], in assay [3], in [4] and in [13]. Also, the outcome in assay [5], in assay [6], in assay [7], in [8], in [14] and in assay [15] was inactive. For the same molecule, in assay [10], the call was inactive. The AC50 in assay [11] was 1.89 µM (active).

Consider `COc1nc(C)nc(NC(=O)NS(=O)(=O)c2ccccc2Cl)n1`, for which the call in [15], in [10] and in assay [11] was inactive. The AC50 in [11] was 0.00131 µM (active).

Take `CCCCNC(=O)n1c(NC(=O)OC)nc2ccccc21`: the AC50 in [12] was 59.2 µM (active); in assay [6], 27.9 µM (active); in [11] it was 3.66 µM (active). The outcome in assay [1], in [2], in assay [4], in [13], in assay [5] and in [7] was inactive. Also, the result in [8], in [9], in assay [14], in assay [15] and in assay [10] was inactive.

Turning to `C#CCOS(=O)OC1CCCCC1Oc1ccc(C(C)(C)C)cc1` (configuration not stated), the molecule was called inactive in [12], in [1], in assay [2], in assay [3], in [4] and in assay [13]. The result in assay [5], in assay [6], in assay [7], in assay [8], in [14] and in assay [10] was inactive. Besides, the AC50 in [11] is 3.67 µM (active).

In the case of `COP(=S)(OC)Oc1nc(Cl)c(Cl)cc1Cl`, the AC50 in assay [12] was 34 µM (active); in assay [11] it was 5.29 µM (active). Further, the result in assay [1], in assay [3], in assay [4], in [13], in assay [5] and in assay [6] was inactive. For the same molecule, the molecule was called inactive in assay [7], in assay [8], in assay [9], in assay [14], in assay [15] and in assay [10].

On to `C=CCC1=C(C)[C@@H](OC(=O)[C@@H]2[C@@H](C=C(C)C)C2(C)C)CC1=O`, for which the result in [2], in assay [3], in [4], in assay [13], in [5] and in assay [6] was inactive. In addition, the molecule was classed as inactive in [7], in [8], in assay [14], in [15], in [10] and in [11].

In the case of `CCOC(=O)CC(SP(=S)(OC)OC)C(=O)OCC` (configuration not stated), the AC50 in assay [12] was 33.7 µM (active); in [2] it was 37 µM (active); in assay [4], 32 µM (active); in assay [13], 34 µM (active); in assay [5], 36.2 µM (active); in assay [8], 28.8 µM (active). The values for the AC50 in assay [9] and in assay [11] were 34.2 µM (active) and 3.97 µM (active), respectively. In addition, the molecule was called inactive in [1], in assay [3], in [7], in [14], in assay [15] and in assay [10].

Regarding `Oc1ccccc1-c1ccccc1`, the result in [12], in assay [2], in assay [3], in [4], in [13] and in assay [5] was inactive. The molecule was classed as inactive in assay [6], in assay [7], in assay [8], in assay [9], in assay [14] and in [15]. Moreover, in [10], the molecule was classed as inactive.

The values are drawn from PubChem BioAssay (EPA / NIEHS).
